Experimental findings from PubChem BioAssay AID1159580 (chemical genetic matrix, 2015) are described below.

In all, about 5,500 compounds went through this assay and about 2,000 (36%) were called active. About 18% were inconclusive and are not listed. Some of the results follow. A number with no mark means an inactive call. Cut-off read from the data, not from the text of the source: active = normalized growth mostly below about 0.91 (no sharp cut-off); inconclusive = no clear call, values can overlap the other calls; inactive = mostly above about 0.92.

This experiment can be described thus: chemical genetic growth profiling, strain panel (AID 1159580).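 Note: tested at 20 µM; growth read once vehicle control cultures reached saturation at 30 °C; 1 = growth at the plate median or of vehicle wells; lower values mean less growth of the strain.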 The note with it: growth OD.
Setting [1] is: S. cerevisiae deletion strains, locus YAL013W, strain DEP1, hits give low values.
Setting [2] is: S. cerevisiae deletion strains, locus YBR229C, strain ROT2, hits give low values.
Where [3] appears, read: S. cerevisiae deletion strains, locus YDL101C, strain DUN1, hits give low values.
The mark [4] stands for this setting: S. cerevisiae deletion strains, locus YDR150W, strain NUM1, hits give low values.
The mark [5] stands for this setting: S. cerevisiae deletion strains, locus YEL061C, strain CIN8, hits give low values.
The mark [6] stands for this setting: S. cerevisiae deletion strains, locus YGR078C, strain PAC10, hits give low values.
Where [7] appears, read: S. cerevisiae deletion strains, locus YHR030C, strain SLT2, hits give low values.
Setting [8] is: S. cerevisiae deletion strains, locus YHR087W, strain rtc3, hits give low values.
Setting [9] is: S. cerevisiae deletion strains, locus YJL187C, strain SWE1, hits give low values.
[10] abbreviates: S. cerevisiae deletion strains, locus YJR043C, strain POL32, hits give low values.
The mark [11] stands for this setting: S. cerevisiae deletion strains, locus YJR075W, strain HOC1, hits give low values.
The mark [12] stands for this setting: S. cerevisiae deletion strains, locus YKL190W, strain CNB1, hits give low values.
Setting [13] is: S. cerevisiae deletion strains, locus YLR039C, strain RIC1, hits give low values.
The mark [14] stands for this setting: S. cerevisiae deletion strains, locus YLR058C, strain SHM2 (second series), hits give low values.
The mark [15] stands for this setting: S. cerevisiae deletion strains, locus YLR085C, strain ARP6, hits give low values.
Setting [16] is: S. cerevisiae deletion strains, locus YLR262C, strain YPT6, hits give low values.
The mark [17] stands for this setting: S. cerevisiae deletion strains, locus YML094W, strain GIM5, hits give low values.
The mark [18] stands for this setting: S. cerevisiae deletion strains, locus YMR219W, strain ESC1, hits give low values.
Where [19] appears, read: S. cerevisiae deletion strains, locus YMR263W, strain SAP30, hits give low values.
[20] abbreviates: S. cerevisiae deletion strains, locus YMR307W, strain GAS1, hits give low values.
Setting [21] is: S. cerevisiae deletion strains, locus YNL153C, strain GIM3, hits give low values.
Where [22] appears, read: S. cerevisiae deletion strains, locus YNL298W, strain CLA4 (second series), hits give low values.
[23] abbreviates: S. cerevisiae deletion strains, locus YNL322C, strain KRE1, hits give low values.
Where [24] appears, read: S. cerevisiae deletion strains, locus YNR030W, strain Alg12, hits give low values.
Where [25] appears, read: S. cerevisiae deletion strains, locus YPL055C, strain LGE1, hits give low values.
Setting [26] is: S. cerevisiae deletion strains, locus YPL241C, strain CIN2, hits give low values.
[27] abbreviates: S. cerevisiae deletion strains, locus YPR135W, strain CTF4, hits give low values.
Setting [28] is: S. cerevisiae strains, strain wild type, hits give low values.

Take `Nc1ccc2nonc2c1N`: the normalized growth runs as follows: under setting [1], 0.965; under setting [2], 0.96; (S. cerevisiae deletion strains, locus YCL061C, strain MRC1, hits give low values) 0.902 (active); under setting [3], 0.906; (S. cerevisiae deletion strains, locus YDL134C, strain PPH21, hits give low values) 0.968; under setting [4], 0.941. The normalized growth is 0.956 under setting [5]; 0.933 under setting [6]; 0.804 under setting [7]; 0.993 under setting [8]; 0.974 under setting [9]; 0.951 under setting [10]. For the same molecule, the normalized growth under setting [11] was 0.985; the normalized growth under setting [12] is 0.983; the normalized growth under setting [13] was 0.908; the normalized growth under setting [14] is 0.967; the normalized growth under setting [15] is 0.853; the normalized growth under setting [16] was 0.902. Moreover, the normalized growth is 0.954 under setting [17]; 0.982 under setting [18]; 0.923 under setting [19]; 0.882 under setting [20]; 0.919 (active) under setting [21]; 0.95 under setting [22]. The normalized growth was 0.988 under setting [23]; 0.845 (active) under setting [24]; 0.921 under setting [25]; 0.919 under setting [26]; 0.776 under setting [27]; 0.955 under setting [28].
Take `Cc1ccc(Sc2ccc([N+](=O)[O-])cc2/C=C2\SC(=S)NC2=O)cc1`: the normalized growth under setting [1] is 0.963; the normalized growth under setting [2] was 0.992; the normalized growth under setting [3] was 0.99; the normalized growth under setting [4] was 0.982; the normalized growth under setting [5] was 0.859 (active); the normalized growth under setting [6] is 0.98. Besides, the normalized growth under setting [7] is 0.615 (active); the normalized growth under setting [8] is 0.991; the normalized growth under setting [9] was 1; the normalized growth under setting [10] is 0.997; the normalized growth under setting [11] was 0.976; the normalized growth under setting [12] was 0.979. Also, the normalized growth is 0.324 (active) under setting [13]; 0.999 under setting [14]; 0.82 under setting [15]; 0.744 (active) under setting [16]; 0.897 under setting [17]; 0.984 under setting [18]. In addition, the normalized growth is 0.978 under setting [19]; 0.524 (active) under setting [20]; 0.996 under setting [21]; 0.887 under setting [22]; 0.969 under setting [23]; 0.903 under setting [24]. The normalized growth runs as follows: under setting [25], 0.963; under setting [26], 0.924; under setting [27], 0.553 (active); under setting [28], 0.982.
Regarding `CC(=O)N[C@@H](Cc1c[nH]c2ccccc12)C(=O)OCc1cc(C(F)(F)F)cc(C(F)(F)F)c1`, the normalized growth runs as follows: under setting [1], 0.999; (S. cerevisiae deletion strains, locus YAL040C, strain CLN3, hits give low values) 1.02; (S. cerevisiae deletion strains, locus YDR363W, strain ESC2, hits give low values) 1.01; (S. cerevisiae deletion strains, locus YER002W, strain NOP16, hits give low values) 1; under setting [19], 0.994; (S. cerevisiae deletion strains, locus YNL128W, strain TEP1, hits give low values) 1.03. For the same molecule, the normalized growth runs as follows: under setting [21], 0.969; (S. cerevisiae deletion strains, locus YNL175C, strain NOP13, hits give low values) 0.985; (S. cerevisiae deletion strains, locus YNL197C, strain WHI3, hits give low values) 0.994; (S. cerevisiae deletion strains, locus YNL224C, strain SQS1, hits give low values) 0.994; under setting [23], 1.01; (S. cerevisiae deletion strains, locus YOR083W, strain WHI5 (second series), hits give low values) 1.03.
